A selection: hits, their analogues and other compounds. The true share with any hit is near 3.9%.
HSF1 inhib: HSF1 inhibitors in luciferase reporter cells, primary screen, cell-based, NIH3T3, luminescence. activity change, negative = inhibition, % at 7.5 µM (by protocol). AID 2098, 2009. actives 0.77% (n = 300,000). NIH3T3-HGL HSE-luciferase, MG132-induced, luminescence 8 h; stronger effect = lower value;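 active means more than half of replicate wells show activity change below -50%, luminescence cut by over half; inconclusive means some wells, but at most half, below -50%; inactive means no replicate well below -50%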;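 further: luciferase reports HSF-1 transcriptional activity via heat shock element; 0% = median of DMSO wells and -100% = zero luminescence signal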
Wnt bcat act: Wnt/beta-catenin pathway activators, primary screen, cell-based, plate reader, single point; activation, % at 9.35 µM; actives 1.2% (n = 300,000); Wnt/beta-catenin reporter cell assay, activator; AID 743398, 2014; in the data active means activation above about 30%, passing the limit was not always enough; inconclusive means no clear call, values can overlap the other calls;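 further: 0% = neutral control wells and 100% = positive control wells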
esBAF inh: Bmi1 luciferase reporter increase in mESCs, primary screen, esBAF inhibitor project, mouse ES cells, Bmi1 luciferase knock-in, single point | 24 h; 100% = twice the neutral-well signal | reporter increase, % at 12.5 µM | actives 2% (n = 350,000); in the data active means activation above about 40%; inconclusive means no clear call, values can overlap the other calls;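 further: 0% = median of the plate's neutral control wells and 100% = double that signal; a rise in the Bmi1 reporter signal indicates esBAF inhibition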
MITF TRPM1 HTS: activators of MITF-driven TRPM1 promoter reporter, primary screen, cell-based, SK-MEL-5, luciferase, single point. SK-MEL-5 TRPM1-promoter luciferase, 24 h; % of positive control, neutral wells = 0. activation, % at 12.5 µM. actives 0.75% (n = 300,000);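 active means mean activation of at least 80% with every replicate also reaching 80%; inconclusive means mean reaches 80% but some replicate falls short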;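 further: 0% = neutral control wells and 100% = parthenolide positive control wells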
HSF1 activator: HSF-1 activators, primary screen, NIH3T3-HGL cells, MG132 stress, luminescence, single point; NIH3T3-HGL HSF-1 luciferase reporter, 8 h; 100% = twice DMSO control signal; activation, % at 9 µM; actives 1.7% (n = 300,000); AID 504408, 2011;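 active means mean replicate activation of at least 50% with a set share of replicates each reaching 50%; inconclusive means only one of those two conditions met; inactive means mean below 50% and too few replicates reaching it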;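 further: 0% = median of the neutral control wells and 100% = twice that signal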
The depositor's hits bear a star; ? = inconclusive; / = no result shown.

SMILES	HSF1 inhib	Wnt bcat act	esBAF inh	MITF TRPM1 HTS	HSF1 activator
Cc1ccc(NC(=O)Nc2ccc3c(c2)OCO3)nc1	13.4	?	48.3*	130.2*	32.4
Cn1c(=O)n(CCOc2ccc([N+](=O)[O-])cc2)c2ccccc21	18.0	5.2	/	/	16.7
Cc1ccc(SCC2(O)CCN(S(=O)(=O)c3ccc(Cl)cc3)CC2)cc1	-10.5	-0.3	3.7	/	8.7
CCCNC(=O)N1C[C@H]2[C@@H](c3ccccc31)[C@H](CO)N2CC1CCCC1	/	/	-0.9	/	/
Clc1ccc(-n2ncc3c(NCc4cccs4)ncnc32)cc1	21.8	/	31.4	/	56.7*
COC(=O)c1ccc(-c2nc3cc(Cl)c(N)cc3s2)cc1	-56.7*	/	/	-19.4	-65.0
O=C(C[C@@H]1C[C@@H]2c3cc(NC(=O)C4CCOCC4)ccc3O[C@@H]2[C@@H](CO)O1)NCc1cccnc1	/	/	1.6	/	/
COc1ccc(-c2ccc(C(C)=O)cc2)cc1[C@H]1[C@H]2C=CC[C@@H](C)[C@@H]2C(=O)N1Cc1ccccc1	-1.8	2.8	-2.2	21.2	6.2
C[C@@H]1CN([C@@H](C)CO)S(=O)(=O)c2ccc(C#CC3(O)CCCC3)cc2O[C@H]1CN(C)C(=O)Cc1ccncc1	/	/	0.1	/	/
CNC[C@H]1Oc2ccc(NC(=O)c3ccncc3)cc2CC(=O)N([C@H](C)CO)C[C@H]1C	/	/	-6.2	/	/
Cc1cnn(C(=S)NCCc2ccccc2)c1	10.2	/	45.7*	/	21.3
CC(C)(C)c1ccc(NC(=O)Nc2ccc(OCC(=O)N3CCOCC3)cc2)cc1	14.6	11.2	/	90.0*	41.3
Cc1ccc(O)c(NC(=O)CSc2n[nH]c(C)c2[N+](=O)[O-])c1	48.4	-6.5	/	-15.4	72.7*
CN1CCN(C(=O)CCN2C(=O)c3ccccc3S2(=O)=O)CC1	-3.7	-1.4	-2.6	11.9	-6.9
CC(C)Cc1cc(C(=O)Nc2ccc3c(c2)OCO3)no1	17.2	58.4*	33.5	58.0	15.7
O=C(c1cnccn1)N(Cc1ccco1)C1(C(=O)NC2CCCC2)CCCCC1	3.2	1.5	/	2.9	0.0
CCn1cc(S(=O)(=O)CC(=O)Nc2ccc3c(c2)OCO3)c2ccccc21	-0.5	34.8*	7.9	/	-17.0
O=C(Nc1ccc2c(c1)Cc1cc([N+](=O)[O-])ccc1-2)C(F)(F)F	/	11.2	41.5*	/	/
O=C(Nc1cccc(-c2ccc(F)cc2)c1)C1CCCN(C(=O)c2cscn2)C1 (centres undefined)	-71.0*	-3.3	-2.5	-2.0	-77.4
CC(=O)N(C)C[C@@H]1Oc2cc(C#CCC(C)C)ccc2S(=O)(=O)N([C@H](C)CO)C[C@H]1C	/	/	10.0	/	/
Cc1ccc(S(=O)(=O)N(C)C[C@H]2Oc3ccc(NC(=O)CCN4CCOCC4)cc3CC(=O)N([C@H](C)CO)C[C@@H]2C)cc1	/	/	1.2	/	/
COc1ccc(NC(=O)c2nc(S(=O)(=O)Cc3cccc(C)c3)ncc2Cl)c(OC)c1	170.7	0.1	-0.8	-38.9	204.4*
C[C@@H]1CCCCO[C@H](CN(C)Cc2ccc(C(F)(F)F)cc2)[C@@H](C)CN([C@@H](C)CO)C(=O)c2cc(NC(=O)Cc3ccccc3)ccc2O1	/	/	-2.0	/	/
Nc1nc(-c2nc3ccccc3[nH]2)cs1	20.5	56.1*	31.9	/	?
COc1ccc(NC(=O)Nc2ccc3c(c2)C(=O)N([C@H](C)CO)C[C@@H](C)[C@H](CN(C)Cc2ccc4c(c2)OCO4)O3)cc1	/	/	3.7	/	/
SMILES	HSF1 inhib	Wnt bcat act	esBAF inh	MITF TRPM1 HTS	HSF1 activator
Brc1ccc(N=C/C=C/C=C/Nc2ccc(Br)cc2)cc1	/	12.5	68.2*	-15.5	/
O=C(/C=C/c1ccc(F)cc1)N1CCc2ccccc2C1	/	8.9	47.8*	49.6	/
Clc1ccccc1Cn1nnc(-c2cccs2)n1	20.8	/	56.0*	60.5	24.1
O=[N+]([O-])c1cc(Oc2cccnc2)cc([N+](=O)[O-])c1	8.5	1.3	/	-26.6	-0.9
Cc1cc(NS(=O)(=O)c2ccc(NC(=O)Nc3ccc4c(c3)OCO4)cc2)no1	2.7	/	41.9*	27.6	-9.7
CCOC(=O)CC(=O)CSc1nc2c(c(-c3cccs3)c1C#N)CCC2	-8.8	-9.6	-5.9	-13.0	13.8
Cc1ccc(-c2cc3nc(NCCc4ccncc4)n(C)c(=O)c3s2)cc1	/	42.4*	16.0	/	/
O=C(O)/C=C/C(=O)Nc1cccnc1	/	/	/	-9.1	/
CN(C)S(=O)(=O)c1cccc(NC(=O)C2Cc3ccccc3CN2C(=O)c2ccco2)c1 (centres undefined)	2.6	2.3	43.6*	-4.5	4.7
COc1ccc(S(=O)(=O)Nc2ccc3c(c2)C(=O)N([C@H](C)CO)C[C@@H](C)[C@@H](CN(C)C(=O)NC(C)C)OCCCC[C@H](C)O3)cc1	/	/	1.6	/	/
C/C=C/c1cnc2c(c1)C(=O)N([C@H](C)CO)C[C@H](C)[C@@H](CN(C)C(=O)Cc1ccccc1)O2	/	/	2.3	/	/
COc1ccc(CN2[C@H](CO)[C@H]3c4ccccc4N(C(=O)c4ccccc4)C[C@H]32)cc1	/	/	3.0	/	/
CC(C)CC#Cc1ccc2c(c1)O[C@@H](CN(C)C(=O)NC(C)C)[C@H](C)CN([C@@H](C)CO)S2(=O)=O	/	/	-2.5	/	/
C[C@@H]1CN([C@@H](C)CO)C(=O)c2cc(-c3ccc(C#N)cc3)cnc2O[C@H]1CN(C)C(=O)c1cccnc1	/	/	-2.4	/	/
Cc1cc(C(=O)Nc2ccc3c(c2)OCO3)no1	23.9	22.3	?	106.0*	27.6
Cc1noc(C)c1NC(=O)N(C)C[C@@H]1Oc2ncc(C#CCN(C)C)cc2C(=O)N([C@H](C)CO)C[C@H]1C	/	/	-1.0	/	/
Cc1c(C(=O)/C=C/c2cccs2)oc2ccc(F)cc12	38.3	/	63.3*	22.7	106.0*
C[C@H]1CN([C@@H](C)CO)C(=O)c2cc(NC(=O)CCN3CCOCC3)ccc2O[C@@H]1CN(C)C(=O)Nc1cccc2ccccc12	/	/	-3.1	/	/
O=C(Cc1ccccc1)N[C@@H]1C=C[C@@H](CC(=O)N2CCOCC2)O[C@H]1CO	/	/	0.3	/	/
C[C@H]1CN([C@@H](C)CO)C(=O)c2cccc(NC(=O)Nc3ccc(F)cc3)c2O[C@@H]1CN(C)S(=O)(=O)c1cn(C)cn1	/	/	-7.5	/	/
CCOC(=O)c1c(C)sc2c1N(C(=O)CCl)c1cc(Cl)ccc1S2	66.7	/	/	-81.1	79.3*
C[C@H](CO)N1C[C@H](C)[C@H](CN(C)S(=O)(=O)c2ccc(Cl)cc2)Oc2ccc(NS(=O)(=O)c3ccc(Cl)cc3)cc2C1=O	/	/	-5.1	/	/
Nc1ccc(O)c2c(=O)cc(-c3ccccc3Cl)oc12	9.4	53.8*	/	109.4*	15.8
CC(C)Nc1nc(Cl)nc(N(C#N)CN2C(=O)c3ccccc3C2=O)n1	153.3	-26.3	/	-56.1	204.0*
CCCN(C)C[C@@H]1Oc2ncc(C#CC3CC3)cc2C(=O)N([C@H](C)CO)C[C@@H]1C	/	/	-3.4	/	/
Cc1cccc(C(=O)O/N=C(\N)c2cccc([N+](=O)[O-])c2)c1	39.1	18.6	/	41.0	45.8
COc1ccc(/C=N/NC(=O)c2sc3nc(C)cc(C)c3c2N)cc1	-0.1	-2.7	/	/	6.9
C[C@@H]1CN([C@@H](C)CO)C(=O)Cc2cc(NC(=O)Cc3cn(C)c4ccccc34)ccc2O[C@@H]1CN(C)Cc1ccc2c(c1)OCO2	/	/	5.1	/	/
